Results from article PMC5540273 (PLoS ONE, 2017).

Key:
Settings in all cases: concentration: 1 μM, replicates: in singlicate; n = 1
TNNI3K = system: TNNI3K
TRKA = system: T1, TRKA
T1 construct: gene NTRK1

TRKB = system: TRKB
TRKC = system: T2, TRKC
T2 construct: gene NTRK3

TRPM6 = system: TRPM6
TSSK1B = system: TSSK1B
TSSK3 = system: TSSK3
TTK = system: TTK
TXK = system: TXK
[1] = system: TYK2(JH1domain-catalytic)
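Further: KINOMEscan kinase panel screen.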

SMILES | %Inh (TNNI3K) [%] | %Inh (TRKA) [%] | %Inh (TRKB) [%] | %Inh (TRKC) [%] | %Inh (TRPM6) [%] | %Inh (TSSK1B) [%] | %Inh (TSSK3) [%] | %Inh (TTK) [%] | %Inh (TXK) [%] | %Inh [1] [%]
Cc1cccc(Nc2nc(N[C@H]3CCCC[C@H]3N)ncc2C(N)=O)c1.Cl [GSK986310] | 31 | 99 | 55 | 22 | 0 | 64 | 33 | 36 | 0 | 70
COc1cccc2c(-c3ccncc3)c(-c3ccc(F)cc3)nn12 [GW468513] | 6 | 17 | 11 | 0 | 9 | 49 | 21 | 0 | 6 | 25
COc1cccc(NC(=O)NCCNc2ccnc(Nc3ccc(F)cc3)n2)c1 [GSK1379879] | 0 | 0 | 31 | 38 | 21 | 0 | 14 | 0 | 4 | 33
Cc1ccc(NC(=O)c2ccc(Cl)c(Cl)c2)cc1-c1ccc(C(=O)Nc2ccncc2)cc1 [GSK1398460] | 60 | 0 | 0 | 0 | 14 | 20 | 48 | 15 | 0 | 0
CN(c1ccc(F)c(NC(=O)c2cccc(OC(C)(C)C#N)c2Cl)c1)c1ccc2nc(NC(=O)C3CC3)sc2n1 | 36 | 6 | 0 | 11 | 9 | 24 | 2 | 6 | 5 | 11
Cc1cc(-c2c(-c3ccc(F)cc3)ncn2CCCN2CCOCC2)nc(N)n1 [SB-222517] | 0 | 0 | 0 | 0 | 15 | 0 | 0 | 48 | 14 | 0
CN(c1ccc(NC(=O)Nc2cccc(Cl)c2)cc1)c1ccnc(N)n1.Cl [GW830707] | 19 | 57 | 45 | 89 | 0 | 3 | 0 | 0 | 0 | 0
Nc1cccc(-c2ccc3c(N)n[nH]c3c2)c1 [GSK2193613] | 0 | 35 | 40 | 19 | 0 | 0 | 8 | 21 | 3 | 13
COc1cccc(C2=C(Nc3cccc(O)c3)C(=O)NC2=O)c1 [SB-390771] | 21 | 0 | 0 | 46 | 4 | 27 | 9 | 10 | 11 | 21
CC(C)c1nc(-c2ccc(F)c(NS(=O)(=O)c3c(F)cccc3F)c2)c(-c2ccnc(Nc3ccc(N4CCOCC4)nc3)n2)s1 [GSK1804250] | 18 | 98 | 0 | 0 | 7 | 15 | 24 | 52 | 85 | 39
Cn1cc(-c2cnc(N)c3c(-c4ccc5c(c4)CCN5C(=O)Cc4ccccc4)csc23)cn1 [GSK2593074] | 0 | 79 | 80 | 66 | 15 | 0 | 0 | 7 | 9 | 0
CN(c1ccc2c(c1)nc(NCc1ccccc1)n2C)c1ccnc(Nc2ccc(CS(C)(=O)=O)cc2)n1.Cl [GW811603] | 0 | 78 | 77 | 55 | 0 | 0 | 37 | 16 | 78 | 40
c1ccc(Oc2ccc(Nc3ccnc4cc(-c5ccc(CN6CCCCC6)o5)ccc34)cc2)nc1 [GW567143] | 1 | 98.7 | 18 | 27 | 42 | 6 | 19 | 28 | 0 | 16
Cc1ccc(C)c(NC(=O)Nc2ccc(C)c(-c3ccc(C(=O)Nc4ccncc4)cc3)c2)c1 [GSK1398473] | 59 | 0 | 0 | 0 | 2 | 17 | 2 | 13 | 25 | 0
N#CC1(c2cccc(C(=O)Nc3cccc(Oc4ccc5nc(NC(=O)C6CC6)sc5n4)c3)c2)CC1 | 90.5 | 0 | 7 | 0 | 12 | 0 | 0 | 9 | 86 | 0
Cc1cc(-c2ccnc(Nc3cccc(C#N)c3)n2)cc(C)c1O [GSK1440913] | 25 | 78 | 9 | 39 | 0 | 5 | 7 | 54 | 35 | 60
COC(=O)Nc1nc2ccc(Oc3ccc(CC(=O)Nc4cc(C(F)(F)F)ccc4F)cc3)cc2[nH]1 [GW680903] | 70 | 0 | 37 | 49 | 16 | 0 | 24 | 0 | 8 | 23
